Bioassay records from PubChem.
Only some compounds are listed: those with a hit (about 3% of all), similar ones and a draw of the others.
CF NFkB block – blocks PAF-induced NF-kB reporter in cystic fibrosis cells; KKLEB NF-kB-GFP reporter, GFP fluorescence overnight; inhibition, % at 5 µM; 0.86% of 360,000 active; AID 588850;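 active = at least 50% inhibition at 5 µM, scaled per plate between neutral and stimulator controls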;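 also: PAF is a Pseudomonas aeruginosa culture filtrate used as stimulus; plate controls were PAF-stimulated DMSO wells for no effect and unstimulated DMSO wells for full effect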
ABHD5 PLIN5 PPI – inhibitors of human ABHD5-perilipin-5 interaction; Q00G26+Q8WTS1; Split G. princeps luciferase complementation, luminescence, 4 h; inhibition, % at 4 µM; 0.78% of 360,000 active; AID 602281;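 active = inhibition above the mean inhibition across every tested compound plus 3 SD, cut at about 22% in these data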;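 also: 0% = DMSO only wells and the 100% control is not disclosed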
Target sequence (Q00G26 whole entry, looked up): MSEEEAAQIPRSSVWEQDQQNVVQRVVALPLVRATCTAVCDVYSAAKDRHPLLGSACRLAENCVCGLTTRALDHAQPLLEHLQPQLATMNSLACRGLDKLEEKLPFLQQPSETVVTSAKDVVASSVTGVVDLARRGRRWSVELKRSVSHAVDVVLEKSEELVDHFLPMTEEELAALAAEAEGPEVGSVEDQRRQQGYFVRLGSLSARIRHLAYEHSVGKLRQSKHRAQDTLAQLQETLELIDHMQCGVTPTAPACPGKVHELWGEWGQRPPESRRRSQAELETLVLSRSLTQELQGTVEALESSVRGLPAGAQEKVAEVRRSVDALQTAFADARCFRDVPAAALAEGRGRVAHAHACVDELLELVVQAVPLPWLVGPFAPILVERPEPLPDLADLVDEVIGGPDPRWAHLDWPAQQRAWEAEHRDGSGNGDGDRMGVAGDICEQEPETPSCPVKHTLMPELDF
Target sequence (Q8WTS1 whole entry, looked up): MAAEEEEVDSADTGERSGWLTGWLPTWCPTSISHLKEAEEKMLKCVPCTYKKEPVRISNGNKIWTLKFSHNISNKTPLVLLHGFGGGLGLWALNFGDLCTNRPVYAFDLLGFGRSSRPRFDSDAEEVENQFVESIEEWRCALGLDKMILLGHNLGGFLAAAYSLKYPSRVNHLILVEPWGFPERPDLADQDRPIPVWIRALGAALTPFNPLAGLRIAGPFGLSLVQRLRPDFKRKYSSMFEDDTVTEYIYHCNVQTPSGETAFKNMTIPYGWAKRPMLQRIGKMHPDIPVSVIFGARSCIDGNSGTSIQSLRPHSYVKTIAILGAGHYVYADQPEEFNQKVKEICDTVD
HIF-2a block – blocks HIF-2a reporter activity; 0.72% of 360,000 active; 786-0 RCC cells HIF-2a reporter, luciferase luminescence, overnight; AID 624352; inhibition, % at 18.8 µM;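 active = inhibition of the luminescence signal of 40% or more relative to plate controls, in a single-dose primary screen at 18.75 µM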
KKLEB cytotox – reduces viability of KKLEB cystic fibrosis airway cells; activity change (cytotoxicity), % at 5 µM; KKLEB CF airway cells viability, ATPlite luminescence, overnight; hits give low values; cells stimulated with P. aeruginosa culture filtrate; 0.36% of 360,000 active; AID 602141;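 active = corrected activity change at or below -50% at 5 µM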
TRPM1 prom inh – MITF TRPM1 promoter inhibition in SK-MEL-5 cells | SK-MEL-5 TRPM1 promoter luciferase, 24 h | inhibition, % at 12.5 µM | 0.83% of 330,000 active | AID 488899;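 active = mean inhibition across replicates of 60% or more, whatever share of single replicates reaches that level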
Peg3 prom inh-1 – Peg3 promoter activity inhibition. inhibition, % at 20 µM. 1.7% of 360,000 active. HeLa PEG-Prom luciferase reporter, luminescence, overnight;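 active = inhibition of at least 50% at 20 µM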
Peg3 prom inh-2 – confirmation of Peg3 promoter inhibitors; shares compounds with Peg3 prom inh-1; HeLa PEG-Prom luciferase reporter, luminescence, overnight; inhibition, % at 20 µM; 84% of 1,300 active; AID 602417;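 active = at 20 µM dose, 40% or more inhibition averaged across four replicates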
CF NFkB inh conf – confirmation of cystic fibrosis induced NF-kB inhibitors; shares compounds with CF NFkB block; KKLEB CF airway cells, PAF-induced NF-kB-GFP fluorescence, overnight; inhibition, % at 5 µM; 64% of 1,300 active; AID 602472; in the data active = inhibition above about 40%;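 also: stimulus PAF is a Pseudomonas aeruginosa filtrate and not platelet activating factor; plate controls were DMSO wells with stimulus for no effect and unstimulated DMSO wells for full effect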
Mdm2 MdmX conf – confirmation of inhibitors of human Mdm2/MdmX interaction, set 2 | shares compounds with HIF-2a block | SaOS-2 split-luciferase Mdm2/MdmX complementation, luminescence | inhibition, % at 8 µM | 99% of 740 active | AID 504601;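 active = mean inhibition of the luminescence signal across two replicates at or above 26 percent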
HIF-2a conf – HIF-2a inhibition, single concentration confirmation; shares compounds with HIF-2a block; 786-0 RCC cells, HIF-2a luciferase reporter luminescence, overnight; inhibition, % at 18.8 µM; 56% of 1,800 active; AID 651580;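 active = mean inhibition across four replicates of at least 40 percent at the single tested concentration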
HIF-1a cs – HIF-1a inhibition counter-screen for HIF-2a hits; shares compounds with HIF-2a block; MiaPaCa-2 HIF-1a luciferase reporter, desferoxamine, overnight; inhibition, % at 18.8 µM; 72% of 1,800 active; AID 651589;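 active = mean inhibition of the reporter signal across four replicates at the single tested dose of 50% or more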
Numbers without * were called inactive; · = not tested or not shown.

SMILES | CF NFkB block | ABHD5 PLIN5 PPI | HIF-2a block | KKLEB cytotox | TRPM1 prom inh | Peg3 prom inh-1 | Peg3 prom inh-2 | HIF-2a conf | HIF-1a cs | others
Cc1c(CCOC(=O)c2ccccc2)sc[n+]1CC(=O)c1ccc(Br)cc1 | 4 | 7 | -11 | -11 | 7 | -41 | · | · | ·
O=[N+]([O-])c1cc(Cl)cc(/C=N\Nc2ccccn2)c1O | 85* | 5 | 8 | -93* | 58 | 55* | 55* | · | · | Mdm2 MdmX conf=88*
COc1cccc(NC(=O)[C@H](NC(=O)[C@@H]2Cc3ccccc3CN2)c2ccccc2)c1 | -1 | -4 | -87 | 2 | -22 | -50 | · | · | ·
O=C(OCC(F)(F)F)c1cccc(COc2ccc3ccccc3c2)c1 | 0 | -4 | 83* | -3 | 91* | 73* | 77* | 90* | -52
Cc1nc(Sc2nnnn2C)c2c3c(sc2n1)CCC3 | 52* | 1 | 55* | -3 | 87* | 55* | 29 | 28 | -9 | CF NFkB inh conf=33
Nc1nc(CCl)nc(Nc2cccc3ccccc23)n1 | 83* | 3 | 40* | -80* | · | 64* | 72* | · | · | Mdm2 MdmX conf=102*
Cc1cc(OCC(=O)NCCc2cccc(F)c2)c2c(C)cc(=O)oc2c1 | -12 | 10 | 10 | -4 | 0 | 24 | · | · | ·
Cc1cc(C(=O)N2CCC2(C)C(=O)Nc2cccc3ccccc23)nn1C (stereo not given) | 3 | -3 | 13 | -4 | · | 13 | · | · | ·
CC(C)(C)NC(=O)C1c2ccccc2OCC(=O)N1Cc1ccco1 (stereo not given) | · | 2 | -2 | · | · | · | · | · | ·
COc1ccc(C(=O)Nc2ccc(C)cn2)c(OC)c1 | -17 | 2 | 62* | -63* | 75* | 74* | 52* | 76* | 85*
c1ccc(COc2ccc(OCCN3CCCCC3)cc2)cc1 | 12 | 7 | -136 | -2 | -11 | -92 | · | · | ·
Cc1nn(-c2ccccc2Cl)c(Cl)c1/C=N/Nc1nc2ccccc2s1 | -9 | -3 | 74* | 1 | 98* | 72* | 75* | 84* | 92* | Mdm2 MdmX conf=98*
Cc1nn(C(C)(C)C)c(C)c1/C=N/OC(=O)Nc1ccc(Cl)cc1 | 1 | -1 | 91* | -56* | 79* | 96* | 95* | 96* | 103* | Mdm2 MdmX conf=101*
CN(C)C=Nc1ncc2c3ccccc3n(CCN(C)C)c2c1C#N | 44 | 10 | 12 | -9 | 1 | 19 | · | · | ·
Cc1nc(-c2ccc3c(c2)OCCO3)cs1 | 9 | -1 | -196 | -1 | -30 | -227 | · | · | ·
CC1=C(C(=O)OCc2ccc3c(c2)OCO3)C(c2ccccc2)NC(=O)N1 (stereo not given) | 84* | -3 | 37 | -30 | 28 | 51* | 62* | · | · | Mdm2 MdmX conf=96*
CCC1(O)C(=O)OCc2c1cc1n(c2=O)Cc2cc3cc(O)ccc3nc2-1 (stereo not given) | 84* | 4 | 52* | -27 | 70* | 63* | 52* | 17 | 102* | CF NFkB inh conf=110*
CN1OC[C@@H]2CN[C@H](c3ccc(-c4cc5ccccc5o4)cc3)C[C@@H]21 | -4 | 12 | 90* | -46 | · | 89* | 90* | 96* | 98*
O=[N+]([O-])c1ccc(-c2nc(C(Cl)Cl)c3ccccc3n2)cc1 | 33 | 1 | -29 | -46 | 66* | 64* | 34 | · | · | Mdm2 MdmX conf=102*
COc1cc2c(cc1OC)C1CCc3cc4c(cc3C1N=C2)OCO4 (stereo not given) | -18 | 3 | -257 | -6 | · | -104 | · | · | ·
CC1(C)CC(N2CCCC2)=CC(=[N+]2CCCCCC2)C1 | 2 | 1 | 14 | -3 | 52 | 8 | · | · | ·
CN[C@H]1CCc2cc(OC)c(OC)c(OC)c2-c2ccc(N(C)CC(OC)OC)c(=O)cc21 | 8 | -15 | 16 | -3 | 24 | -3 | · | · | ·
O=C(Nc1ccccn1)c1cc2ccccc2o1 | -3 | 9 | 45* | -29 | 62* | 51* | 45* | 70* | 61*
CC(C)CCN1CCN(CC#Cc2ccccc2)CC1CCO (stereo not given) | 7 | -6 | 18 | -1 | 7 | 2 | · | · | ·
COc1ccc(OCc2cccc(C(=O)O)c2)cc1 | 0 | 2 | 93* | -5 | 97* | 96* | 90* | 97* | 7 | Mdm2 MdmX conf=93*
SMILES | CF NFkB block | ABHD5 PLIN5 PPI | HIF-2a block | KKLEB cytotox | TRPM1 prom inh | Peg3 prom inh-1 | Peg3 prom inh-2 | HIF-2a conf | HIF-1a cs | others
COc1ccc2[nH]c3c(=O)n(CCCC(=O)NC4CCCCC4C)c(=S)[nH]c3c2c1 (stereo not given) | -7 | -1 | 13 | 8 | -1 | 16 | · | · | ·
CCCS(=O)(=O)c1cnc(C2COc3ccccc3O2)nc1N (stereo not given) | -4 | 0 | 81* | -8 | 72* | 88* | 77* | 89* | 90*
O=C(O)c1cccc(N/N=C/c2cccs2)c1 | -27 | 2 | 82* | 6 | 77* | 83* | 68* | 86* | -5
COc1cc(NC(=O)c2cc(-c3ccccc3)on2)cc(OC)c1OC | 7 | 1 | -20 | -7 | 4 | 5 | · | · | ·
Cc1cc(C)c2ccc(N)nc2c1O | -28 | 3 | 9 | -3 | 74* | 70* | 58* | · | · | Mdm2 MdmX conf=89*
COc1ccc(C(=O)Nc2c(N)nc(SCC(=O)NCC3CCCO3)[nH]c2=O)cc1 (stereo not given) | -26 | 7 | 1 | 17 | -1 | 7 | · | · | ·
O=C(Nc1ccc(S(=O)(=O)NC2=NCCCCC2)cc1)c1ccc([N+](=O)[O-])s1 | 39 | -11 | 60* | -1 | 89* | 69* | 77* | 21 | 106*
O=C(COC(=O)C1CC2CCCC(C1)C2=O)Nc1ccccc1 (stereo not given) | -6 | 4 | 11 | 19 | -3 | 6 | · | · | ·
CCN1CCN(C(C)C(=O)NC2CCCCC2)CC1 (stereo not given) | 0 | -3 | 6 | 2 | 8 | 19 | · | · | ·
CCc1cc(C(=O)N2CCN(C(=O)c3ccco3)CC2)sc1C | -27 | 22 | -7 | 18 | 7 | 4 | · | · | ·
